From PubChem
FMDV inh: High Throughput Screening for Foot and Mouth Disease Virus Antivirals | AID 1159524, 2015 | Potency, µM (highest dose often 57.9 µM), without a hit: at the top dose activity change, negative = inhibition, most hits filed as inhibitors | FMDV antiviral cell-based qHTS | hit rate 1.2% among 410,000; calls by dose curve; tested in HEK293T cells; note: read-out not given here; potency is the fitted concentration of half-maximal effect; nearly all actives have a fitted effect of over 45% in size
MARV entry inh: qHTS for inhibitors of binding or entry into cells for Marburg Virus | Marburg virus pseudotyped entry inhibition, cell reporter | Potency, µM (series often up to 37.8 µM), inactives show at the top dose activity change, negative = inhibition, actives largely listed as inhibitors | hit rate 1.8% among 300,000; calls by dose curve; tested in HEK293 cells; note: potency is the fitted concentration of half-maximal effect
Vaccinia mCherry: qHTS for Stage-Specific Inhibitors of Vaccinia Orthopoxvirus: mCherry Reporter Primary qHTS. Vaccinia virus mCherry reporter infection, fluorescence. Potency, µM (doses to about 36.5 µM), for the others: at the top dose activity change, negative = inhibition, usual class: inhibitors. hit rate 0.63% among 310,000. AID 720579, 2013; calls by dose curve; tested in A549 cells; note: potency is the fitted concentration of half-maximal effect; nearly all actives have a fitted effect of over 35% in size
Vaccinia Venus: qHTS for Stage-Specific Inhibitors of Vaccinia Orthopoxvirus: Venus Reporter Primary qHTS; Vaccinia virus Venus reporter expression, fluorescence; Potency, µM (titrated, usually from 36.5 µM), without a hit: top-dose activity change, negative = inhibition, most hits filed as inhibitors; hit rate 0.46% among 330,000; AID 720580, 2013; calls by dose curve; tested in A549 cells; note: potency is the fitted concentration of half-maximal effect; nearly all actives have a fitted effect of over 30% in size
HCMV inh: qHTS Assay for inhibitors of the human cytomegalovirus (HCMV). HFF cells, HCMV-luciferase reporter, 72 h; hits give low values. activity change, negative = inhibition, % at 57.5 µM. hit rate 4.5% among 410,000. AID 1259415, 2018; in the data active = activity change below about -60%; inconclusive = no clear call, values can overlap the other calls; inactive = above about -39%
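Cell-based, HFFs, 1000 cells/well, 16 h 37C; cpds in DMSO + HCMV-luc, MOI 1 PFU/cell; 72 h 37C; OneGlo luminescence after 5 min RT; norm. to buffer vs Salinomycin 10uM.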
Lassa entry inh: qHTS for Inhibitors of binding or entry into cells for Lassa Virus. Potency, µM (series often up to 37.9 µM), for the others: at the top dose activity change, negative = inhibition, actives largely listed as inhibitors. Lassa virus pseudotype entry inhibition, cell reporter. hit rate 1.2% among 300,000. AID 540256, 2011; calls by dose curve; tested in HEK293 cells; note: potency is the fitted concentration of half-maximal effect; nearly all actives have a fitted effect of over 50% in size
* = called active by the depositor; i = inactive; u = inconclusive; x = no result given; + = active, no number; ! = a repeat was not active; [ ] = dose if it differs, or a comment. An excerpt weighted towards active compounds, which were near 6.5% of everything screened. % is set by controls: 0 for no effect and ±100 for the full control effect.

SMILES	FMDV inh	MARV entry inh	Vaccinia mCherry	Vaccinia Venus	HCMV inh	Lassa entry inh
O=C(N/N=C/c1ccc2c(c1)OCO2)c1ccc(NC(=O)c2ccc(F)cc2)cc1	2%	-13%[46.1 µM]	u	-9%	-86*	3%[46.1 µM]
COc1ccc2c(c1)C(C(Nc1ccc(C)cc1)c1ccc(Cl)cc1)C(=O)N2C (stereo unspecified)	x	x	x	x	39	x
COc1ccc2c(c1)CCc1cnc(-n3ncc(C(=O)NCC(C)(C)CN(C)C)c3C)nc1-2	0%	x	u	-27%	x	x
CCc1nc2ccccc2c(C(=O)OCC(=O)Nc2cccc(S(=O)(=O)NC3=NCCCCC3)c2)c1C	25µM*	u	u	u	u	22µM*
CCOC(=O)c1ccc(NC(=O)Cn2ncc(Cl)c(Cl)c2=O)cc1	40µM*	3.2µM*	u	u	-100*	u
C/C(=N\NC(=O)c1ccncc1)C12CC3CC(CC(C3)C1)C2	-11%	6%	-20%	-1%	-4	-5%
COc1ccccc1C(=O)NC(=S)Nc1ccc(NC(=O)c2cccs2)cc1	u	u	-28%	-22%	-67*	-24%
COc1ccccc1C1Nc2c(sc3nc(C)cc(C)c23)C(=O)N1c1ccccc1 (stereo unspecified)	36%	9%[46.1 µM]	-5%[7.34 µM]	-6%[7.34 µM]	298	u
Cc1cccc(CN2C(=O)N/C(=C/c3cc(C)n(-c4cc(C)ccn4)c3C)C2=O)c1	-30%	u	x	-10%	x	11µM*
Cc1[nH]c2ccccc2c(=O)c1C(=O)/C=C/c1ccccc1	13µM*	x	3.2µM*	u	-97*	x
COc1cccc(/C=N/Nc2ccccc2C(=O)O)c1O	8%	x	x	x	-80*	x
COc1ccc(NC(=O)CSc2nc3ccccc3n2CC(=O)NCc2ccc(F)cc2)cc1	-12%	x	-14%	-18%	-37	-7%[46.1 µM]
COc1cccc(C(=O)N(Cc2cccnc2)c2nc3c(OC)ccc(C)c3s2)c1OC	-21%	x	-26%	3%	0	u
Cc1ccc(NC(=O)c2ccc3c(c2)OCCO3)cc1	0%	13µM*	x	-20%	17	4.5µM*
CC(C)[C@H](NC(=O)OC(C)(C)C)C(=O)N1CCC(C(=O)N[C@@H](C)C(=O)Nc2ccc(F)cc2)CC1	-15%	x	x	x	-30	x
CN1CCc2c(sc3c2C(=O)NC(c2ccccn2)N3)C1 (stereo unspecified)	12%	19%	x	x	46	4%
COc1ccc(Oc2c(C(F)(F)F)oc3c(CN4CCCC(C)C4)c(O)ccc3c2=O)cc1 (stereo unspecified)	0%	-4%[46.1 µM]	0%	-10%	-61*	14%[46.1 µM]
CC(C)CCn1c(NCCc2ccccc2)nc2c1c(=O)n(C)c(=O)n2C	20µM*	x	u	u	-24	x
O=C(/C=C/c1ccccc1)NC(=S)Nc1cccnc1	x	12µM*	-19%	-24%	22	-3%
COc1ccc(/C=C/c2onc(C)c2S(=O)(=O)N2CCC(C(=O)N3CCCCCC3)CC2)cc1	-20%	u	u	u	-69*	u
CCN1C(=NCCc2cccnc2)NC(CCc2ccccc2)C(C(=O)OC)=C1C (stereo unspecified)	x	38%[14.2 µM]	x	x	x	x
CCSc1nc2ccccc2n1CC(N)=O	-17%	16%	x	x	-24	-1%
COCCCNC(=S)N1CCC(C(=O)c2ccc3c(c2)OCCO3)CC1	-22%	-19%[46.1 µM]	i	-10%	-38	-7%[46.1 µM]
O=[N+]([O-])c1nn(-c2ccc3c(c2)OCCO3)n(O)c1=Nc1ccccc1	7.9µM*	1.5µM*	-14%	-10%	-95*	7.1µM*
CN(C)c1ccc(CN(Cc2ccco2)C(=O)COc2ccc(F)cc2)cc1	0%	u	-16%	-13%	-26	5.6µM*
SMILES	FMDV inh	MARV entry inh	Vaccinia mCherry	Vaccinia Venus	HCMV inh	Lassa entry inh
Cc1cccc(-c2nc(CCNC(=O)c3ccco3)cs2)c1	-25%	x	-4%	-12%	-68*!	-15%[46.1 µM]
CCc1ccc(CN2CCC(C(=O)Nc3ccc(Oc4ccccc4)nc3)CC2)o1	u	u	i	-23%	-72*	-27%[46.1 µM]
COc1ccc(-n2nc3c(N4CCCC(C(=O)NCc5ccccc5C)C4)nnc(C)c3c2C)cc1 (stereo unspecified)	-26%	x	u	u	-99*	6.3µM*
CCOc1ccc(-c2ccc(NS(=O)(=O)c3cc(C)c(C)cc3C)cc2)nn1	39%	x	-2%	-17%	-77*	12%[46.1 µM]
COc1ccc([C@H]2C[C@@H](O)[C@H](n3cc(-c4ccc(F)cc4)nn3)CN2Cc2cccs2)cc1	x	8.9µM*	x	x	x	x
O=C(NCCCN1CCN(CCCNC(=O)c2ccc(F)cc2)CC1)c1ccc(F)cc1	-17%	-9%	-17%	-7%	-21	9%
CCC(=O)N=c1sc2cc(F)cc(F)c2n1C	31%	x	i	-2%	-62*	x
COc1ccccc1CCNc1ncnc2nc[nH]c12	x	x	-26%	u	x	x
COC(=O)C1=C(C)N(Cc2cccc(C(F)(F)F)c2)C(=NCc2ccc(C(F)(F)F)cc2)NC1c1ccc(F)cc1 (stereo unspecified)	x	x	x	x	-101*	x
NC(=O)CC(NC(=O)c1ccccc1)c1ccc(N2CCN(c3ccccc3)CC2)c([N+](=O)[O-])c1 (stereo unspecified)	u	x	u	u	-66*	x
O=C(Nc1ccc(F)c(F)c1)c1cnn2c1NC(=C1CC1)C=C2C(F)F	x	x	i	-17%	x	x
CCc1ccc2oc(C(=O)Nc3cccnc3)c(C)c2c1	27%	x	x	x	x	x
Cc1ccc(S(=O)(=O)c2cn(Cc3ccccc3)c3cc(N4CCCC4)c(F)cc3c2=O)cc1C	19%	x	-1%	-10%	6	4%[46.1 µM]
Cc1ccc(CNC(=O)c2ccc(N3CCCC3)c(NC(=O)Nc3ccc(C)cc3)c2)cc1	21%	x	-25%	-26%	-74*	1%[46.1 µM]
